The supplement of paper PMC12494721
Structures can show the parent of a compound that is named as a salt.

Legend:
Settings in all cases: incubation time: 27 h, anaerobic, 37 °C;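 for the amine columns active = adjusted P below 0.05 in both replicates with a change the same way and a mean fold change under 0.8 or over 1.25; inactive = the rest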
[1] = tested on: Clostridium sporogenes DSM 1664; test: growth (OD595) fold change vs plate DMSO controls (fold change (ratio)); higher = more growth
Method in brief: (§1)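 Growth is the fold change relative to the median of plate DMSO controls. Readings came from anaerobic mGAM cultures in 96-well plates grown for 27 h at 37 °C and read at 595 nm. They were blank-subtracted, corrected for compound background with 20 µM compound solutions in water, and converted to OD with a calibration factor of 5. Values are means of 2 biological replicates, and fold changes above 1.5 were set to NA.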

Escherichia coli IAI1 [2] = test: as above
Method in brief: as §1

[3] = tested on: Klebsiella aerogenes DSM 30053; test: as above
Method in brief: as §1

[4] = tested on: Ruminococcus gnavus DSM 108212; test: as above
Method in brief: as §1

[5] = tested on: Klebsiella aerogenes DSM 30053; test: fold change of Histamine concentration vs plate DMSO controls (fold change (ratio)); higher = more amine produced, active = hit call of the paper (significant change in both replicates, either direction)
Method in brief: (§2)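 Anaerobic mGAM cultures of four gut bacterial strains were grown at 37 °C for 27 h in 80 µL wells, starting at OD 0.1 before 1:1 dilution. Compounds were at 20 µM final (sweeteners 50 µM). Whole cultures were extracted with cold acetonitrile/methanol containing 0.1% formic acid and centrifuged. Amines were quantified by LC–triple-quadrupole MS (dynamic MRM) against external calibration curves and drift-corrected within batch. Each value is the fold change versus plate DMSO controls, averaged over 2 biological replicates.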

[6] = tested on: Clostridium sporogenes DSM 1664; test: fold change of Tryptamine concentration vs plate DMSO controls (fold change (ratio)); higher = more amine produced, active = hit call of the paper (significant change in both replicates, either direction)
Method in brief: as §2

[7] = tested on: Ruminococcus gnavus DSM 108212; test: as above
Method in brief: as §2

Escherichia coli IAI1 [8] = test: fold change of Putrescine concentration vs plate DMSO controls (fold change (ratio)); higher = more amine produced, active = hit call of the paper (significant change in both replicates, either direction)
Method in brief: as §2

[9] = tested on: Klebsiella aerogenes DSM 30053; test: as above
Method in brief: as §2

Escherichia coli IAI1 [10] = test: fold change of Cadaverine concentration vs plate DMSO controls (fold change (ratio)); higher = more amine produced, active = hit call of the paper (significant change in both replicates, either direction)
Method in brief: as §2

[11] = tested on: Klebsiella aerogenes DSM 30053; test: as above
Method in brief: as §2

[12] = tested on: Ruminococcus gnavus DSM 108212; test: fold change of 2-Phenylethylamine concentration vs plate DMSO controls (fold change (ratio)); higher = more amine produced, active = hit call of the paper (significant change in both replicates, either direction)
Method in brief: as §2

SMILES | growth [1] | growth (Escherichia coli IAI1 [2]) | growth [3] | growth [4] | fold change of Histamine concentration [5] | fold change of Tryptamine concentration [6] | fold change of Tryptamine concentration [7] | fold change of Putrescine concentration (Escherichia coli IAI1 [8]) | fold change of Putrescine concentration [9] | fold change of Cadaverine concentration (Escherichia coli IAI1 [10]) | fold change of Cadaverine concentration [11] | fold change of 2-Phenylethylamine concentration [12]
COCC(=O)Nc1c(I)c(C(=O)NCC(O)CO)c(I)c(C(=O)N(C)CC(O)CO)c1I (stereo not drawn) [Iopromide] (20 µM) | 1.27 | 1.02 | 1.06 | 1.02 | 1.01 (inactive) | 1.01 (inactive) | 1.11 (inactive) | 1.09 (inactive) | 0.975 (inactive) | 0.989 (inactive) | 1.02 (inactive) | 1.15 (inactive)
CCN(CC)C(=O)C1(c2ccccc2)CC1CN (stereo not drawn) [Milnacipran hydrochloride] (20 µM) | 1 | 1.02 | 1.03 | 1.16 | 0.968 (inactive) | 1.11 (inactive) | 1.09 (inactive) | 0.94 (inactive) | 0.958 (inactive) | 0.895 (inactive) | 1.04 (inactive) | 1.12 (inactive)
NC[C@@H]1O[C@H](O[C@H]2[C@@H](O)[C@H](O[C@@H]3[C@@H](O)[C@H](N)C[C@H](N)[C@H]3O[C@H]3O[C@H](CN)[C@@H](O)[C@H](O)[C@H]3N)O[C@@H]2CO)[C@H](N)[C@@H](O)[C@@H]1O [Neomycin sulfate] (20 µM) | 0.902 | 0.997 | 1.02 | 0.938 | 0.893 (inactive) | 1.16 (inactive) | 1.08 (inactive) | 0.954 (inactive) | 0.966 (inactive) | 0.897 (inactive) | 1.02 (inactive) | 1.11 (inactive)
O=C(N/N=C/c1ccc([N+](=O)[O-])o1)c1ccc(O)cc1 [Nifuroxazide] (20 µM) | 1.11 | 1.03 | 0.907 | 1.2 | 1.01 (inactive) | 0.998 (inactive) | 0.89 (inactive) | 0.759 (active) | 0.954 (inactive) | 1.58 (active) | 1.02 (inactive) | 0.626 (active)
CC(=O)OCC(CCn1cnc2cnc(N)nc21)COC(C)=O [Famciclovir] (20 µM) | 0.805 | 1.06 | 0.981 | 0.993 | 1.15 (inactive) | 1.03 (inactive) | 1.05 (inactive) | 1.03 (inactive) | 1.01 (inactive) | 1.01 (inactive) | 0.979 (inactive) | 1.04 (inactive)
CC(N/C(=N\C#N)Nc1ccncc1)C(C)(C)C (stereo not drawn) [Pinacidil monohydrate] (20 µM) | 0.925 | 1 | 0.98 | 1.13 | 1.08 (inactive) | 0.982 (inactive) | 1.09 (inactive) | 1 (inactive) | 1 (inactive) | 1.04 (inactive) | 0.981 (inactive) | 1.1 (inactive)
N[C@H]1CONC1=O [(S,-) Cycloserine] (20 µM) | 0.942 | 0.968 | 0.982 | 0.975 | 0.94 (inactive) | 0.954 (inactive) | 0.905 (inactive) | 1.02 (inactive) | 1.07 (inactive) | 0.959 (inactive) | 1.05 (inactive) | 0.81 (inactive)
c1ccc2c(CC3=NCCN3)cccc2c1 [Naphazoline hydrochloride] (20 µM) | 0.845 | 0.633 | 0.644 | 0.57 | 1.01 (inactive) | 1.01 (inactive) | 1.01 (inactive) | 0.978 (inactive) | 1 (inactive) | 0.96 (inactive) | 1 (inactive) | 0.994 (inactive)
CC(NCCC(c1ccccc1)c1ccccc1)c1ccccc1 (stereo not drawn) [Fendiline hydrochloride] (20 µM) | 0.961 | 0.952 | 0.98 | 1.09 | 1.06 (inactive) | 0.941 (inactive) | 0.888 (inactive) | 1.18 (inactive) | 1.03 (inactive) | 0.196 (active) | 0.998 (inactive) | 0.98 (inactive)
CC(C)(C)NC(=O)[C@@H]1CN(Cc2cccnc2)CCN1C[C@@H](O)C[C@@H](Cc1ccccc1)C(=O)N[C@H]1c2ccccc2C[C@H]1O [Indinavir sulfate] (20 µM) | 1.29 | 1.01 | 1.04 | 0.985 | 0.966 (inactive) | 1.04 (inactive) | 1.05 (inactive) | 1.02 (inactive) | 1.03 (inactive) | 1.05 (inactive) | 1 (inactive) | 1.02 (inactive)
CC[C@H]1OC(=O)[C@H](C)[C@@H](O[C@H]2C[C@@](C)(OC)[C@@H](O)[C@H](C)O2)[C@H](C)[C@@H](O[C@@H]2O[C@H](C)C[C@H](N(C)C)[C@H]2O)[C@](C)(O)C[C@@H](C)C(=O)[C@H](C)[C@@H](O)[C@]1(C)O [Erythromycin] (20 µM) | 0.0078 | 0.762 | 1.16 | 0.129 | 0.3 (inactive) | 0.0554 (active) | 0.144 (active) | 0.459 (inactive) | 0.936 (inactive) | 0.942 (inactive) | 1.07 (inactive) | 0.137 (active)
COc1cc(C(=O)N2CCOCC2)cc(OC)c1OC [Trimetozine] (20 µM) | 0.932 | 0.972 | 0.986 | 1.05 | 0.989 (inactive) | 1.05 (inactive) | 1.04 (inactive) | 1.12 (inactive) | 0.998 (inactive) | 0.99 (inactive) | 1 (inactive) | 1.04 (inactive)
CCCCS(=O)(=O)N[C@@H](Cc1ccc(OCCCCC2CCNCC2)cc1)C(=O)O [Tirofiban hydrochloride] (20 µM) | 0.927 | 0.983 | 1.01 | 1.11 | 0.975 (inactive) | 0.943 (inactive) | 1.03 (inactive) | 0.994 (inactive) | 1 (inactive) | 1 (inactive) | 1.01 (inactive) | 1.02 (inactive)
Cc1nccn1CC1CCc2c(c3ccccc3n2C)C1=O (stereo not drawn) [Ondansetron hydrochloride] (20 µM) | 0.937 | 0.997 | 0.989 | 1.08 | 1.01 (inactive) | 1.03 (inactive) | 1.01 (inactive) | 1.05 (inactive) | 0.978 (inactive) | 1.01 (inactive) | 0.995 (inactive) | 1.01 (inactive)
Cc1cc2c(s1)Nc1ccccc1N=C2N1CCN(C)CC1 [Olanzapine] (20 µM) | 1.16 | 1.13 | 1.04 | 1.19 | 0.961 (inactive) | 0.966 (inactive) | 0.922 (inactive) | 1.04 (inactive) | 0.988 (inactive) | 0.945 (inactive) | 0.999 (inactive) | 0.944 (inactive)
CC(C)NCC(O)c1ccc2ccccc2c1 (stereo not drawn) [Pronethalol hydrochloride] (20 µM) | 1.12 | 1.01 | 0.993 | 0.98 | 0.97 (inactive) | 0.978 (inactive) | 1.04 (inactive) | 1.01 (inactive) | 0.986 (inactive) | 0.994 (inactive) | 0.982 (inactive) | 1.05 (inactive)
CN1C(=O)OC(C)(C)C1=O [Trimethadione] (20 µM) | 1 | 1.03 | 1.01 | 1.27 | 0.977 (inactive) | 0.924 (inactive) | 0.948 (inactive) | 1.02 (inactive) | 0.987 (inactive) | 0.991 (inactive) | 0.999 (inactive) | 0.919 (inactive)
CCN1CCCC1CNC(=O)c1cc(S(=O)(=O)CC)c(N)cc1OC (stereo not drawn) [Amisulpride] (20 µM) | 1.16 | 0.998 | 1 | 1.31 | 1.01 (inactive) | 1.01 (inactive) | 1.04 (inactive) | 1.01 (inactive) | 0.999 (inactive) | 0.987 (inactive) | 0.999 (inactive) | 1.05 (inactive)
Cc1c(-c2ccccc2)oc2c(C(=O)OCCN3CCCCC3)cccc2c1=O [Flavoxate hydrochloride] (20 µM) | 1.09 | 1.01 | 1.06 | 1.14 | 1.01 (inactive) | 1.05 (inactive) | 1.03 (inactive) | 1 (inactive) | 1 (inactive) | 1.03 (inactive) | 1 (inactive) | 1.02 (inactive)
CCCNCC(O)COc1ccccc1C(=O)CCc1ccccc1 (stereo not drawn) [Propafenone hydrochloride] (20 µM) | 1.01 | 0.96 | 1.12 | 0.759 | 0.848 (inactive) | 1.01 (inactive) | 1.03 (inactive) | 0.987 (inactive) | 0.99 (inactive) | 1.05 (inactive) | 1.02 (inactive) | 1.06 (inactive)
CN1CC2c3ccccc3Oc3ccc(Cl)cc3C2C1 (stereo not drawn) [Asenapine maleate] (20 µM) | 1.1 | 0.969 | 1.04 | 0.834 | 0.986 (inactive) | 1.05 (inactive) | 0.905 (inactive) | 1 (inactive) | 1.02 (inactive) | 0.973 (inactive) | 0.998 (inactive) | 0.917 (inactive)
NS(=O)(=O)c1cc(C(=O)O)c(NCc2ccco2)cc1Cl [Furosemide] (20 µM) | 0.941 | 1.01 | 1.04 | 1.22 | 0.987 (inactive) | 0.964 (inactive) | 1.01 (inactive) | 1.04 (inactive) | 0.984 (inactive) | 0.995 (inactive) | 0.988 (inactive) | 0.964 (inactive)
CC(C)(C)NC[C@H](O)COc1cccc2c1CCCC2=O [(-) Levobunolol hydrochloride] (20 µM) | 0.999 | 0.973 | 0.98 | 0.872 | 1.06 (inactive) | 1 (inactive) | 0.916 (inactive) | 1.04 (inactive) | 1.03 (inactive) | 0.996 (inactive) | 1 (inactive) | 0.866 (inactive)
Cc1cn(-c2cc(NC(=O)c3ccc(C)c(Nc4nccc(-c5cccnc5)n4)c3)cc(C(F)(F)F)c2)cn1 [Nilotinib] (20 µM) | 0.888 | 1.07 | 1.11 | 1.02 | 0.924 (inactive) | 1.06 (inactive) | 0.879 (inactive) | 1 (inactive) | 1.01 (inactive) | 0.967 (inactive) | 1.01 (inactive) | 0.897 (inactive)
